Experimental data taken from the supplement of paper PMC12282887.
± gives the standard deviation of the averaged measurements.

Test system: E. coli BW25113 marRABp lux reporter
Experiment: promoter activity interaction Z-score (Lux/OD deviation from empty-vector control); higher = stronger promoter induction by the compound
Procedure: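 E. coli BW25113 (wild type or ΔmarA/ΔsoxS/Δrob) carrying pTU175 luxCDABE promoter reporters was grown in LB in 384-well plates at 37°C with each of 94 compounds at 4 two-fold concentrations, in biological duplicates. Luminescence and OD600 were read every 30 min for 12 h and integrated as AUC over 8 h (0-8 h WT, 1-9 h mutants). Lux AUC was divided by OD AUC; the interaction score is the residual of a Huber robust fit of each promoter against the empty-vector control, then Z-transformed per promoter.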

Compound	promoter activity interaction Z-score (0.063 µg/ml, genetic background: wild type)	promoter activity interaction Z-score (0.063 µg/ml, genetic background: ΔmarA)	promoter activity interaction Z-score (0.063 µg/ml, genetic background: Δrob)	promoter activity interaction Z-score (0.063 µg/ml, genetic background: ΔsoxS)	promoter activity interaction Z-score (0.13 µg/ml, genetic background: wild type)	promoter activity interaction Z-score (0.13 µg/ml, genetic background: ΔmarA)	promoter activity interaction Z-score (0.13 µg/ml, genetic background: Δrob)	promoter activity interaction Z-score (0.13 µg/ml, genetic background: ΔsoxS)	promoter activity interaction Z-score (0.25 µg/ml, genetic background: wild type)	promoter activity interaction Z-score (0.25 µg/ml, genetic background: ΔmarA)	promoter activity interaction Z-score (0.25 µg/ml, genetic background: Δrob)	promoter activity interaction Z-score (0.25 µg/ml, genetic background: ΔsoxS)	promoter activity interaction Z-score (0.5 µg/ml, genetic background: wild type)	promoter activity interaction Z-score (0.5 µg/ml, genetic background: ΔmarA)	promoter activity interaction Z-score (0.5 µg/ml, genetic background: Δrob)	promoter activity interaction Z-score (0.5 µg/ml, genetic background: ΔsoxS)	promoter activity interaction Z-score (11.9 µg/ml, genetic background: wild type)	promoter activity interaction Z-score (11.9 µg/ml, genetic background: ΔmarA)	promoter activity interaction Z-score (11.9 µg/ml, genetic background: Δrob)	promoter activity interaction Z-score (11.9 µg/ml, genetic background: ΔsoxS)	promoter activity interaction Z-score (23.7 µg/ml, genetic background: wild type)	promoter activity interaction Z-score (23.7 µg/ml, genetic background: ΔmarA)	promoter activity interaction Z-score (23.7 µg/ml, genetic background: Δrob)	promoter activity interaction Z-score (23.7 µg/ml, genetic background: ΔsoxS)	promoter activity interaction Z-score (47.4 µg/ml, genetic background: wild type)	promoter activity interaction Z-score (47.4 µg/ml, genetic background: ΔmarA)	promoter activity interaction Z-score (47.4 µg/ml, genetic background: Δrob)	promoter activity interaction Z-score (47.4 µg/ml, genetic background: ΔsoxS)	promoter activity interaction Z-score (94.8 µg/ml, genetic background: wild type)	promoter activity interaction Z-score (94.8 µg/ml, genetic background: ΔmarA)	promoter activity interaction Z-score (94.8 µg/ml, genetic background: Δrob)	promoter activity interaction Z-score (94.8 µg/ml, genetic background: ΔsoxS)
CO[C@@]12[C@H](COC(N)=O)C3=C(C(=O)C(C)=C(N)C3=O)N1C[C@@H]1N[C@@H]12 [Mitomycin C]	-0.000521 ± 0.092	-0.0389 ± 0.12	0.174 ± 0.0026	-0.0406 ± 0.22	0.0648 ± 0.23	0.518 ± 1.1	0.208 ± 0.51	0.0422 ± 0.14	0.242 ± 0.24	-0.125 ± 0.18	0.258 ± 0.1	-0.121 ± 0.19	-0.107 ± 0.17	0.219 ± 0.99	-0.172 ± 0.14	-0.177 ± 0.11	–	–	–	–	–	–	–	–	–	–	–	–	–	–	–	–
NCCc1ccc(O)c(O)c1 [Dopamine]	–	–	–	–	–	–	–	–	–	–	–	–	–	–	–	–	0.0994 ± 0.32	-0.339 ± 0.18	-0.285 ± 0.05	-0.021 ± 0.064	-0.265 ± 0.15	0.159 ± 0.52	0.121 ± 0.22	-0.3 ± 0.046	0.113 ± 0.12	-0.369 ± 0.073	-0.155 ± 0.3	-0.126 ± 0.099	-0.305 ± 0.37	0.217 ± 1.1	-0.642 ± 0.091	-0.61 ± 0.21
